Results reported in PubChem BioAssay AID1259343 (VanderVen Lab, College of Veterinary Medicine, Cornell …, 2017).
Out of some 6,200 compounds screened, about 2,900 (47%) were called active. No stated cut-off is given here; in the data, active means inhibition above about 50%; inactive means the rest. The set was probably picked from earlier hits. This is one part of the list.

Experiment: Mycobacterium tuberculosis growth inhibition, primary screen (AID 1259343)
Conditions: inhibition: at 10 µM, active compounds read high; outcome: 10 uM

SMILES | inhibition
CCNC(=O)CSc1nnc(-c2ccc(C)cc2)o1 | 93.8% (active)
CC(Oc1ccccc1)C(=O)Nn1cnc2c(cnn2-c2ccc(F)cc2)c1=O (stereo not drawn) | 70.4% (active)
Cc1ccc(-c2cnn3c(-n4nc(C)cc4C)cc(C)nc23)cc1 | 47.1% (inactive)
O=C(O)CCc1nnc(SCc2cccc(Cl)c2)[nH]c1=O | 34.4% (inactive)
Cc1[nH]c2ccccc2c1C(c1cccnc1)c1c(C)[nH]c2ccccc12 | 45.9% (inactive)
Cc1ccccc1CON=Cc1cccc([N+](=O)[O-])c1 | 54.1% (active)
COc1ccc(OCCSc2nnnn2-c2ccc(OC)cc2)cc1 | -17.4% (inactive)
Cc1ccc(-n2ncc3c(C)nn(Cc4ccccc4F)c(=O)c32)c(C)c1 | 37.1% (inactive)
COc1ccc(OCc2nc(C#N)c(N3CCCC3)o2)cc1 | -23.3% (inactive)
COc1ccc(-n2nc([N+](=O)[O-])c(=NCCC3=CCCCC3)n2O)cc1 | 95.6% (active)
COC(=O)c1ccc(-c2noc(CN3CCCN(C(=O)c4ccco4)CC3)n2)cc1 | 84.3% (active)
O=C(Cc1cc(-c2ccc(F)cc2F)on1)NCCCc1ccccc1 | 54% (active)
CCOC(=O)c1ccc(N=Cc2c(O)c([N+](=O)[O-])cc3oc4c(c23)CCCC4)cc1 | 97.7% (active)
OCC1(Cc2ccccc2)CCN(Cc2cc3ccccc3s2)CC1 | 30.1% (inactive)
Cc1cccc(OCCC(=O)Nc2ccc3c(c2)oc(=O)n3C)c1C | 15.8% (inactive)
COc1cc(NC(=O)c2ccc3c(c2)NC(=O)C(C)S3)cc(OC)c1 (stereo not drawn) | 31.5% (inactive)
C1CCC(C(CC2CCCCN2)C2CCCCC2)CC1 (stereo not drawn) | 55.1% (active)
CCN=c1scc(C)n1N=Cc1cc(Br)c(O)c(Br)c1 | 84.4% (active)
CCCc1cc(=O)[nH]c(-n2nc(C)cc2NC(=O)c2ccc(OCC)cc2)n1 | 100% (active)
CCOc1nc(C#N)nc(N2CCOCC2)n1 | 22.3% (inactive)
CCCSc1ncccc1C(=O)Nc1ccc(-c2ccccc2)cc1 | 89.9% (active)

SMILES | inhibition
CC(C)CC(=O)NC(=S)NCc1ccccc1 | 52.5% (active)
O=[N+]([O-])c1ccc(NS(=O)(=O)c2ccc(Br)cc2)cc1 | 58.1% (active)
N#Cc1c(-c2ccc(Br)cc2)csc1N1CCCCC1 | 38.9% (inactive)
Cc1ccccc1CNc1cccc([N+](=O)[O-])c1 | 35.8% (inactive)
N#Cc1cccc(NC(=O)c2cc(Cl)c3c(c2)OCCCO3)c1 | 56.4% (active)
CCCCCCCOc1ccc(C(C)=NOC)cc1 | 41.4% (inactive)
CC1CCC(NC(=O)CSc2nnc(C(C)C)o2)CC1 (stereo not drawn) | 32.9% (inactive)
Cc1cccc(SC2CCN(c3nncc(-c4ccccc4)n3)CC2)c1 | 32.6% (inactive)
CCCc1cc(=O)[nH]c(-n2nc(C)cc2NC(=O)c2cc(OC)c(OC)c(OC)c2)n1 | 100% (active)
Cc1cc(NC(=O)COC(=O)c2ccoc2)ccc1Br | 68.6% (active)
CC(=O)c1nnc2c(-c3ccccc3)c(C)nn2c1C | 89.5% (active)
Cc1nc2sc3c(c2c(=O)o1)CCCCC3 | 102% (active)
CCC(Cc1c(I)cc(I)c(N)c1I)C(=O)O (stereo not drawn) | 84.2% (active)
CSCCC(=O)N1CCCC(C(=O)Nc2ccc(-c3cccc(F)c3)cc2)C1 (stereo not drawn) | 36.2% (inactive)
C1=C(CCNc2ncnc3sc4c(c23)CCC4)CCCC1 | 97% (active)
C(=Cc1ccccc1)C=NNc1ncnc2ccccc12 | 99.2% (active)
CN(Cc1cnc2ccccn12)C(=O)c1cc(COc2cncc(Cl)c2)on1 | 62.9% (active)
N#CC(C#N)=Cc1ccc(-c2ccc(F)cc2)o1 | -20.9% (inactive)
Cc1noc(-c2ccnc(NCc3ccc(C#N)cc3)c2)n1 | 22.9% (inactive)
O=C(Nc1nc(-c2ccc(Br)s2)cs1)c1ccc(Br)s1 | 81.8% (active)
OCC1(Cc2cccc(C(F)(F)F)c2)CCN(c2ccc3ccccc3n2)CC1 | 22.1% (inactive)

SMILES | inhibition
Cc1ccc(CSc2nc(CC(=O)NC3CCCC3)cs2)cc1 | 3.98% (inactive)
Cc1ccc(Cc2nsc(N3CCN(c4cccc(C(F)(F)F)c4)CC3)n2)cc1 | 24.1% (inactive)
Oc1c(C(c2ccc(Br)cc2)N2CCCC2)cc(Cl)c2cccnc12 (stereo not drawn) | 10.6% (inactive)
CNC(=O)c1ccc(-c2cccc(-n3cccn3)c2)s1 | 91.2% (active)
CN(C)S(=O)(=O)n1cc(/C=C/c2nc(N)nc(-c3ccccc3O)n2)c2ccccc21 | 13.7% (inactive)
CCc1nnc(N/N=C\c2cc(Cl)c(OCc3ccccc3F)c(OC)c2)n1N | 51.4% (active)
O=C(C=Cc1ccco1)NC1CCCC1 | 25.8% (inactive)
CCCc1cc(NCC2CCCO2)n2nc3nc(C)cc(C)c3c2n1 (stereo not drawn) | 98.6% (active)
Cc1ccc(CN(C)C(=O)c2cc(Br)c[nH]2)o1 | 44.1% (inactive)
COc1ccccc1N1C(=O)CC(SC(N)=N/N=C(C)\C=C\c2ccc(N(C)C)cc2)C1=O (stereo not drawn) | -2.66% (inactive)
Oc1ccccc1Oc1ccc(Oc2ccccc2O)cc1 | 25.7% (inactive)
CCOC(=O)Cc1cc(=O)n2[nH]c(-c3ccccc3)c(-c3ccccc3)c2n1 | 40.6% (inactive)
Cc1cc(NC(=O)c2ccccc2C)n(-c2nc3c(c(=O)[nH]2)CCC3)n1 | 100% (active)
CC(C)c1nccc(-c2nccn2CC2(O)CCN(C)CC2)n1 | -4.81% (inactive)
CCN(CC)CCNC(=O)c1cc(NC(=O)Nc2cccc(Br)c2)ccc1N1CCCCC1 | 39.5% (inactive)
O=C(Nc1cccc(Cl)c1)Oc1ccccc1-c1ccccc1 | 17.6% (inactive)
CC(C)C(C)NC(=O)Nc1nc(-c2ccccc2)ns1 (stereo not drawn) | 83.1% (active)
COc1ccc(N2CCN(C(=O)CCl)CC2)cc1 | 77.2% (active)
CCCNC(=O)CSc1nc2ccccc2o1 | -21.7% (inactive)
CCOC(=O)CSc1ncnc2c1nnn2Cc1ccc(F)cc1 | -18.2% (inactive)
O=C(Nc1nnc(C2=COCCO2)o1)c1cc(Cl)cc(Cl)c1 | 93.4% (active)
